Mm-Cpn inhibitor: Inhibitors of TCP-1 ring complex (TRiC) of Methanococcus maripaludis (MmCpn): qHTS. purified Mm-Cpn ATPase, ADP Transcreener TR-FRET. Chaperonin Mm-Cpn (Methanococcus maripaludis). AID 504842, 2011. Potency, µM (highest dose often 76.9 µM), without a hit: at the highest dose activity, negative = inhibition, most hits filed as inhibitors. hit rate 0.031% among 330,000; also: % is scaled to controls: 0 for no effect and ±100 for the full control effect; nearly all actives have a fitted effect of over 80% in size
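Measured: ADP formation by purified Mm-CPN. Conditions: 25 nM protein, 10 uM ATP, Tris pH 7.4 with Mg2+, K+ and DTT, 37°C for 30 min. Detection: Transcreener HTRF after 30 min at room temperature.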
ClpP mod: qHTS Assay for Activators of ClpP; Potency, µM (series often up to 57.5 µM), for inactives: at the highest dose activity change, negative = active; AID 651965, 2013; ATP-dependent Clp protease proteolytic subunit (Bacillus subtilis (strain 168)), P80244; hit rate 1.9% among 340,000; purified B. subtilis ClpP, FRET peptide cleavage, 20 min; active = well fitted falling curve with a large enough effect; inconclusive = small, poorly fitted or top-dose-only effect; inactive = no such curve, though single readings can be large or run the other way; also: the source files actives as falling curves though it sought activators and does not explain the sign; nearly all actives have a fitted effect of over 65% in size
Target sequence (P80244 whole entry, looked up): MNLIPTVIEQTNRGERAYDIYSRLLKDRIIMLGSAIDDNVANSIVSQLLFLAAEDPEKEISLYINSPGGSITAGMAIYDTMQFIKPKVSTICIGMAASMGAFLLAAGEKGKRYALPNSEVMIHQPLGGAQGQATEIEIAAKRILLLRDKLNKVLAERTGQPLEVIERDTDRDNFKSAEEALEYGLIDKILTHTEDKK
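Buffer: 100 mM Tris/HCl pH8, 100 mM KCl, 0.05% low protease BSA, 2.5% glycerol, 0.01% Tween-20. ClpP 10 microg/mL final; 20 min RT; delta FRET normalized to ADEP and DMSO controls.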
Integrin act MD: qHTS for Activators of Integrin-Mediated Alleviation for Muscular Dystrophy. alpha7betagal myoblasts, beta-gal FDG fluorescence, 48 h. Potency, µM (titrated, usually from 38.3 µM), for the others: at the highest dose activation, actives largely listed as activators. hit rate 0.064% among 350,000;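 also: 100% = response of the positive control SU9516; nearly all actives have a fitted effect of over 60% in size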
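alpha7betagal+/- myoblasts (passage 13, 250/well) treated 48 h at 37C with compounds at 1:260 dilution of DMSO stock. Lysed, then beta-galactosidase activity read as FDG fluorescence (ex 480/em 540) after 30 min, with pre-read for autofluorescence.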
p53 reactivation: qHTS assay for re-activators of p53 using a Luc reporter; H1299 p53-A138V BP100-luciferase reporter, luminescence, 24 h; Potency, µM (titrated, usually from 92.2 µM), for the others: top-dose activity change, positive = activation, actives largely listed as activators; hit rate 0.063% among 320,000; AID 504706, 2011; also: % of control where 0% means no effect; nearly all actives have a fitted effect of over 45% in size
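H1299 (p53-null), stable ts p53-A138V + BP100-Luc; 1000 cells/well, Opti-MEM/10% FBS; cpd 4 pt, 1:5; 24 h, 37 deg C, 5% CO2; detection reagent 10 min RT; luminescence.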
Eya2 phos inh: qHTS Assay for Inhibitors of the Phosphatase Activity of Eya2. Protein phosphatase EYA2 (Homo sapiens), O00167. recombinant Eya2, OMFP fluorescence dephosphorylation (OMFP is methylfluorescein phosphate). Potency, µM (doses to about 76.9 µM), inactives show at the highest dose activity, negative = inhibition, hits mostly inhibitors. hit rate 0.006% among 330,000. AID 488837, 2010; also: % is scaled to controls: 0 for no effect and ±100 for the full control effect
Target sequence (O00167 whole entry, looked up): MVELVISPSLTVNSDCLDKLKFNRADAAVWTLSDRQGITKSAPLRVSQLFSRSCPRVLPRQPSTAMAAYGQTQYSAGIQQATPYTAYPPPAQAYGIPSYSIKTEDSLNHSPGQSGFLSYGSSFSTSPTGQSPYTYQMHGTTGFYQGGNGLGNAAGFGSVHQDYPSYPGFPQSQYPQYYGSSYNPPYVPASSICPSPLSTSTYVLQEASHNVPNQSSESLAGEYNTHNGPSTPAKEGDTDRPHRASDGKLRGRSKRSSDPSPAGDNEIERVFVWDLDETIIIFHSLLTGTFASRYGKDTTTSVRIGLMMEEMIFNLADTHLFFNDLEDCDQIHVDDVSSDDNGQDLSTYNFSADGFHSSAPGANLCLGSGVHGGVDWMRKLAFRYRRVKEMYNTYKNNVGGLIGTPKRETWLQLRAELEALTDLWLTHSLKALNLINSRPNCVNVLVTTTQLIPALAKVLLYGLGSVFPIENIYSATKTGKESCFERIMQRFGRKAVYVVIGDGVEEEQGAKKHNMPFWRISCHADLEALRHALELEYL
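Eya2 protein (added as 0.2 uM solution) was preincubated with compound for 10 min at ambient temperature in 50 mM HEPES pH 7.5, 50 mM NaCl, 5 uM MgCl2, 0.05% BSA, 1 mM DTT. OMFP (added at 50 uM) then reacted 10 min; fluorescence read at 485/525 nm.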
USP2a inh: qHTS Assay for Inhibitors of Ubiquitin-specific Protease USP2a Using CHOP2 as the Reporter | Ubiquitin carboxyl-terminal hydrolase 2 (Homo sapiens), O75604 | USP2 core, Ub-CHOP2 coupled fluorogenic reporter, 485/531 | Potency, µM (series often up to 38.3 µM), for the others: at the top dose activity change, negative = inhibition, hits mostly inhibitors | hit rate 0.01% among 330,000 | AID 463254, 2010;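 also: plate controls were DMSO wells for no effect and full inhibition by NEM control for full effect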
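Cell-free coupled assay: 10nM USP2 core preincubated 30min RT with compound in Tris-HCl pH 8.0/CaCl2/CHAPS buffer, then 25nM Ub-CHOP2 and 25nM reporter substrate; fluorescence (Ex 485/Em 531) read after 60min RT, normalized to NEM inhibition, concentration-response curves fitted.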
Starred values were filed as active, the others as inactive; ? = inconclusive; / = no result shown. The entries come from a sample that favours hits as a whole. Unless noted, calls follow the shape of the dose curve; as a rule, active = well fitted curve in the direction sought with a large enough effect; inconclusive = small, poorly fitted or top-dose-only effect, or another doubt; inactive = no such curve, though single readings can be large; an effect the other way counts as inactive or inconclusive. Potency is read from the fitted curve at half-maximal effect.

SMILES	Mm-Cpn inhibitor	ClpP mod	Integrin act MD	p53 reactivation	Eya2 phos inh	USP2a inh
CCCOc1ccc(-c2nc(C#N)c(N3CCC(C(N)=O)CC3)o2)cc1	0%	14µM*	-3%	-13%	-33%	0%
CCCC(=O)Nc1ccccc1NC(=O)c1ccc(OCC)cc1	3%	-1%	11µM*	-1%	-27%	7%
COC(=O)c1cc(COc2ccc3oc(C)c(C(=O)OC(C)C)c3c2)c(C)o1	-1%	2.5µM*	1%	-2%	3%	2%
Cc1ccc(C2OC34CCCCCC3C(C#N)(C(=N)O4)C2(C#N)C#N)cc1 (centres undefined)	0%	1%	-7%	-7%	0%	1%
CCOc1ccc(-c2nc(CSCC(=O)NCCCN3CCCC3=O)c(C)o2)cc1	-1%	4%	29%	-7%	-8%	-8%
COc1ccc(/C=C/C(=O)Nc2ccc(-n3nncc3-c3ccc(OC)c(OC)c3)cc2)cc1OC	?	25µM*	-37%	-27%	-1%	4%
CCOc1ccc(-c2nnc(-c3ccccc3)o2)cc1	1%	28µM*	24%	?	-18%	3%
CN1C2CCC1CC(NC(=O)c1ccc(Cl)cc1)C2 (centres undefined)	-1%	/	8%	-3%	-2%	7%
C=CCNC(=O)c1ccc(-c2nc3ccccc3nc2-c2ccccc2)cc1	/	/	29%	/	/	/
N#Cc1c(NC(=O)CS(=O)(=O)c2ccc(Cl)cc2)sc2c1CCCCC2	/	-3%	/	/	/	/
COc1ccc2oc(C(=O)OCC(=O)NC3CC3)c(C)c2c1	1%	3%	-6%	29%	15%	0%
O=C(/C=C/c1ccc(C(F)(F)F)cc1)OC(C(=O)NC1CC1)c1ccccc1 (centres undefined)	/	-3%	/	/	/	/
CCOC(=O)c1ccc(NC2=CC(c3ccc(F)cc3)N(c3ccc(C(=O)OCC)cc3)C2=O)cc1 (centres undefined)	/	-3%	/	/	/	/
COCCCNC(=O)c1nn(-c2ccc(C)cc2)nc1CO	/	14µM*	/	/	/	/
OC(c1nc2ccccc2[nH]1)C(O)c1nc2ccccc2[nH]1 (centres undefined)	1%	1%	5%	/	-4%	3%
NN=C1c2cc(S(=O)(=O)NCCO)ccc2-c2ccc(S(=O)(=O)NCCO)cc21	/	-2%	/	/	/	/
NNc1nc2ccc(F)cc2s1	-2%	-1%	5%	?	-4%	-2%
CCSc1nnc(NC(=O)C2CCN(C(=O)c3ccco3)CC2)s1	/	0%	/	/	/	/
COCc1cc(=O)[nH]c2cc(NC(=O)C3CC3)c(C)cc12	1%	20µM*	23%	-2%	-14%	0%
Cc1ccc(C(=O)NCC(c2ccco2)N2CCc3ccccc3C2)cc1 (centres undefined)	1%	-2%	17%	1%	2%	8%
O=C(C[N+]12CCCc3cccc(c31)CCC2)c1ccccc1	/	-30%	/	/	/	/
COc1cc(Cl)c(C)cc1NC(=O)C1CCCN(c2ncnc3onc(-c4ccc(F)cc4)c23)C1 (centres undefined)	/	-30%	/	/	/	/
CCS(=O)(=O)N1CCC(C(=O)Oc2ccccc2OC)CC1	-3%	1%	17%	14%	6%	0%
Cn1nnnc1SCC(=O)Nc1ccccc1Cc1ccccc1	-9%	-1%	12%	0%	-9%	0%
COC(=O)c1sc2nc(N3CCCCC3)c3c(c2c1N)CCCC3	2%	10µM*	1%	0%	-3%	1%
SMILES	Mm-Cpn inhibitor	ClpP mod	Integrin act MD	p53 reactivation	Eya2 phos inh	USP2a inh
O=C(Nc1cccc(-c2cn3ccccc3n2)c1)C1CC1	-1%	28µM*	17%	5%	-4%	2%
Cc1ccc2c(c1)c1ncnc(N3CCOCC3)c1n2C	-5%	36%	-14%	?	10%	3%
Cc1ccc(C(=O)Nc2ccc3nc(SCC(=O)N4CCCc5ccccc54)sc3c2)cc1	/	20µM*	/	/	/	/
Cc1cc(=O)oc2c1ccc1oc(/C(=N/O)c3ccccc3)c(C)c12	2%	?	9%	-13%	-20%	-5%
COc1ccc(CN2CCc3c([nH]c4ccccc34)C2)cc1Br	-1%	-5%	?	8%	10%	-2%
O=C(Nc1ccc2c(c1)C(=O)N(C1CCCCC1)C2=O)C1CCCO1 (centres undefined)	5%	32µM*	-8%	11%	-4%	3%
Cc1cccc(-c2nnc(SCCOc3ccc4c(C)cc(=O)oc4c3)o2)c1	2%	10µM*	9%	-6%	-5%	2%
CCOc1ccc(CNc2cc(C)nc3nc(-c4cccc(C)c4)nn23)cc1OC	/	-2%	/	/	/	/
COc1ccc2[nH]c(C)c(C(=O)CN(C)CC(OC)OC)c2c1	/	-2%	/	/	/	/
COc1ccccc1-c1nnc(NC(C)=O)s1	2%	28µM*	33%	?	-5%	-5%
COc1ccc(-c2ccc3c(N)c(C(=O)NCc4ccc(C)cc4)sc3n2)cc1	/	11µM*	/	/	/	/
CCCCN(CCCC)CCNC(=O)c1cn(C)c2ccc(S(=O)(=O)N(C)C3CCCCC3)cc2c1=O	1%	1%	10µM*	-1%	-6%	2%
CN(C)S(=O)(=O)c1ccc(NC(=O)c2cc(-c3cccs3)nc3ccccc23)cc1	?	16µM*	20%	-2%	11%	3%
O=C(NCc1cnc2ccccn12)C1CCC(=O)N(Cc2ccccc2F)C1 (centres undefined)	-4%	32µM*	12%	-4%	4%	-2%
CCc1cnc2ccccc2c1/C=C/c1ccc(N(C)C)cc1	/	0%	/	/	/	/
Cc1cc(C)nc(NC(=O)c2cc(-c3ccc(C)s3)nc3ccccc23)c1	?	16µM*	1%	-4%	3%	2%
O=S1(=O)CCOC[C@H](c2ccccc2)N1Cc1ccc(Cl)c(Cl)c1	/	1%	/	/	/	/
CS(=O)(=O)N(Cc1ccc(C(=O)NN=C2CCCC2)cc1)c1ccccc1	-2%	-1%	21%	-2%	3%	0%
COc1ccccc1NC(=O)CN1C(=O)NC2(CCCc3ccccc32)C1=O (centres undefined)	-3%	0%	6%	-1%	-25%	-2%
O=C1[C@H](Cc2ccccc2)NC/C=C\C[C@H](c2ccc(Cl)cc2)N1Cc1ccc(Cl)cc1	/	-2%	/	/	/	/
CCOc1ccc(N(C)S(=O)(=O)c2ccc3c(c2)C(C)(C)C(=O)N3C)cc1	/	-1%	/	/	/	/

Screening results as filed in PubChem.
